Experimental data taken from PubChem BioAssay AID1159580 (chemical genetic matrix, 2015).
Screen size: about 5,500 compounds; about 2,000 (36%) were called active. Roughly 18% stayed inconclusive and do not appear here. Rule as the data show it: active = normalized growth mostly below about 0.91 (no sharp cut-off); inconclusive = no clear call, values can overlap the other calls; inactive = mostly above about 0.92. This is one part of the list.

Assay: chemical genetic growth profiling, strain panel (AID 1159580);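 also: tested at 20 µM; growth read once vehicle control cultures reached saturation at 30 °C; 1 = growth at the plate median or of vehicle wells; lower values mean less growth of the strain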
Settings: growth OD

Measured: normalized growth

COC[C@]12CN(C=O)C3[C@@H]4[C@H](OC)C1[C@]3(C1CC3(O)C(OC)C(O)C4(OC(C)=O)C1C3OC(=O)c1ccccc1)[C@@H](OC)C[C@H]2O (stereo not given in full)
inactive: S. cerevisiae deletion strains, locus YJR066W, strain TOR1, active compounds read low 0.991 | S. cerevisiae deletion strains, locus YJR075W, strain HOC1, active compounds read low 1.02 | S. cerevisiae deletion strains, locus YKL009W, strain mrt4, active compounds read low 0.991 | S. cerevisiae deletion strains, locus YKL068W, active compounds read low 1 | S. cerevisiae deletion strains, locus YKL085W, strain MDH1 (second series), active compounds read low 1.01 | S. cerevisiae deletion strains, locus YKL085W, strain MDH1, active compounds read low 1.01 | S. cerevisiae deletion strains, locus YKL160W, strain elf1, active compounds read low 1.01 | S. cerevisiae deletion strains, locus YKR001C, strain vps1, active compounds read low 1.02 | S. cerevisiae deletion strains, locus YKR026C, strain gcn3, active compounds read low 1.02 | S. cerevisiae deletion strains, locus YKR091W, strain srl3, active compounds read low 1.01 | S. cerevisiae deletion strains, locus YLL001W, strain dnm1, active compounds read low 1.01 | S. cerevisiae deletion strains, locus YLL026W, active compounds read low 1.01 | S. cerevisiae deletion strains, locus YLL041C, strain sdh2, active compounds read low 1.01 | S. cerevisiae deletion strains, locus YLR027C, strain aat2, active compounds read low 1 | S. cerevisiae deletion strains, locus YLR039C, strain RIC1, active compounds read low 1.06 | S. cerevisiae deletion strains, locus YLR058C, strain SHM2, active compounds read low 1.02 | S. cerevisiae deletion strains, locus YLR102C, strain apc9, active compounds read low 1.01 | S. cerevisiae deletion strains, locus YLR113W, strain HOG1, active compounds read low 0.972 | S. cerevisiae deletion strains, locus YLR221C, strain rsa3, active compounds read low 1.01 | S. cerevisiae deletion strains, locus YLR258W, strain gsy2, active compounds read low 1.02 | S. cerevisiae deletion strains, locus YLR262C, strain YPT6 (second series), active compounds read low 0.995 | S. cerevisiae deletion strains, locus YLR262C, strain YPT6, active compounds read low 1.04 | S. cerevisiae deletion strains, locus YLR268W, strain sec22, active compounds read low 0.992 | S. cerevisiae deletion strains, locus YLR320W, strain mms22, active compounds read low 1.03 | S. cerevisiae deletion strains, locus YLR342W, strain FKS1 (second series), active compounds read low 1.01 | S. cerevisiae deletion strains, locus YLR342W, strain FKS1, active compounds read low 1.03 | S. cerevisiae deletion strains, locus YLR357W, strain rsc2, active compounds read low 1.01 | S. cerevisiae deletion strains, locus YLR370C, strain arc18, active compounds read low 1.01 | S. cerevisiae deletion strains, locus YLR371W, strain rom2, active compounds read low 0.995 | S. cerevisiae deletion strains, locus YLR384C, strain iki3, active compounds read low 1.01 | S. cerevisiae deletion strains, locus YLR418C, strain cdc73, active compounds read low 1.05 | S. cerevisiae deletion strains, locus YML016C, strain PPZ1, active compounds read low 0.999 | S. cerevisiae deletion strains, locus YML032C, strain rad52, active compounds read low 0.995 | S. cerevisiae deletion strains, locus YML120C, strain ndi1, active compounds read low 1.01 | S. cerevisiae deletion strains, locus YML124C, strain tub3, active compounds read low 1.01 | S. cerevisiae deletion strains, locus YMR058W, strain fet3, active compounds read low 1.01 | S. cerevisiae deletion strains, locus YMR078C, strain ctf18, active compounds read low 1.01 | S. cerevisiae deletion strains, locus YMR125W, strain sto1, active compounds read low 1.01 | S. cerevisiae deletion strains, locus YMR129W, active compounds read low 1.01 | S. cerevisiae deletion strains, locus YMR205C, strain PFK2, active compounds read low 1.01 | S. cerevisiae deletion strains, locus YMR223W, strain ubp8, active compounds read low 1.01 | S. cerevisiae deletion strains, locus YMR231W, strain pep5, active compounds read low 1 | S. cerevisiae deletion strains, locus YMR307W, strain GAS1, active compounds read low 1.02 | S. cerevisiae deletion strains, locus YNL067W, strain RPL9B, active compounds read low 1.03 | S. cerevisiae deletion strains, locus YNL071W, strain lat1, active compounds read low 1 | S. cerevisiae deletion strains, locus YNL183C, strain NPR1, active compounds read low 0.987 | S. cerevisiae deletion strains, locus YNL209W, strain ssb2, active compounds read low 1 | S. cerevisiae deletion strains, locus YNL233W, strain BNI4, active compounds read low 1.01 | S. cerevisiae deletion strains, locus YNL248C, strain rpa49, active compounds read low 1.02 | S. cerevisiae deletion strains, locus YNL250W, strain rad50, active compounds read low 1.04 | S. cerevisiae deletion strains, locus YNL271C, strain bni1, active compounds read low 1.02 | S. cerevisiae deletion strains, locus YNL298W, strain CLA4, active compounds read low 1.02 | S. cerevisiae deletion strains, locus YNL307C, strain MCK1, active compounds read low 1.01 | S. cerevisiae deletion strains, locus YNL322C, strain KRE1 (second series), active compounds read low 1.02 | S. cerevisiae deletion strains, locus YNR049C, strain mso1, active compounds read low 1.01 | S. cerevisiae deletion strains, locus YNR052C, strain pop2, active compounds read low 1.01 | S. cerevisiae deletion strains, locus YOL006C, strain TOP1, active compounds read low 1.03 | S. cerevisiae deletion strains, locus YOL012C, strain htz1 0.737 | S. cerevisiae deletion strains, locus YOL147C, strain pex11, active compounds read low 1 | S. cerevisiae deletion strains, locus YOR001W, strain rrp6, active compounds read low 1.02 | S. cerevisiae deletion strains, locus YOR061W, strain CKA2, active compounds read low 1.01 | S. cerevisiae deletion strains, locus YOR069W, strain VPS5, active compounds read low 1.01 | S. cerevisiae deletion strains, locus YOR070C, strain gyp1, active compounds read low 1 | S. cerevisiae deletion strains, locus YOR080W, strain dia2, active compounds read low 1.01 | S. cerevisiae deletion strains, locus YOR083W, strain WHI5, active compounds read low 1.01 | S. cerevisiae deletion strains, locus YOR106W, strain vam3, active compounds read low 1 | S. cerevisiae deletion strains, locus YOR136W, strain idh2, active compounds read low 1.01 | S. cerevisiae deletion strains, locus YOR144C, strain elg1, active compounds read low 1.01 | S. cerevisiae deletion strains, locus YOR184W, strain ser1, active compounds read low 1.01 | S. cerevisiae deletion strains, locus YOR231W, strain MKK1, active compounds read low 1.01 | S. cerevisiae deletion strains, locus YOR265W, strain rbl2, active compounds read low 1 | S. cerevisiae deletion strains, locus YOR270C, strain vph1, active compounds read low 1.03 | S. cerevisiae deletion strains, locus YOR290C, strain snf2, active compounds read low 1.02 | S. cerevisiae deletion strains, locus YOR316C, strain cot1, active compounds read low 1.01 | S. cerevisiae deletion strains, locus YPL051W, strain arl3, active compounds read low 1.01 | S. cerevisiae deletion strains, locus YPL078C, strain atp4, active compounds read low 1.01 | S. cerevisiae deletion strains, locus YPL106C, strain sse1, active compounds read low 0.999 | S. cerevisiae deletion strains, locus YPL240C, strain hsp82, active compounds read low 1.01 | S. cerevisiae deletion strains, locus YPL256C, strain CLN2, active compounds read low 1.08 | S. cerevisiae deletion strains, locus YPR119W, strain clb2, active compounds read low 1 | S. cerevisiae deletion strains, locus YPR141C, strain kar3, active compounds read low 0.998 | S. cerevisiae deletion strains, locus YPR163C, strain tif3, active compounds read low 1.01 | S. cerevisiae deletion strains, locus YPR167C, strain met16, active compounds read low 1.01 | S. cerevisiae deletion strains, strain wtn01, active compounds read low 0.99 | S. cerevisiae strains, strain wild type, active compounds read low 1.02
